Source: PubChem BioAssay (NCI)
This is part of a sample that, as a whole, favours compounds with a hit. Of some 83,000 tested, about 20% had one in any assay.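 Compound tested at a single concentration for 48 hours in 96-well plates; a percent growth value below 10 was scored as active.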 A number with no mark means an inactive call. Calls of active or inactive are those of the source.

How the values were obtained:
Experiment in all cases: NCI-60 one-dose screen, 48 h (100 = growth as untreated, 0 = no growth, -100 = all killed)
Details in all cases: 10 µM unless noted
NCI-H23 lung = tested on: NCI-H23 lung
NCI-H226 lung = tested on: NCI-H226 lung
NCI-H322M lung = tested on: NCI-H322M lung
HOP-62 NSCLC = tested on: HOP-62 NSCLC
NCI-H460 lung = tested on: NCI-H460 lung
HOP-92 NSCLC = tested on: HOP-92 NSCLC
NCI-H522 lung = tested on: NCI-H522 lung
A549/ATCC NSCLC = tested on: A549/ATCC NSCLC
786-0 renal = tested on: 786-0 renal
COLO 205 colon = tested on: COLO 205 colon

SMILES | growth (NCI-H23 lung) | growth (NCI-H226 lung) | growth (NCI-H322M lung) | growth (HOP-62 NSCLC) | growth (NCI-H460 lung) | growth (HOP-92 NSCLC) | growth (NCI-H522 lung) | growth (A549/ATCC NSCLC) | growth (786-0 renal) | growth (COLO 205 colon)
COc1ccc(NC(=O)c2sc3nc(C)c(C(C)=O)cc3c2N)cc1 | 98.1% | 95.9% | 95.5% | 99.1% | 96% | 94.6% | 75.2% | 84% | 91.4% | 103%
N#Cc1ccc(N2Cc3cc(Cl)ccc3OC3=C2C(=O)N(Cc2ccc(F)cc2)C3=O)cc1 | 3.56% (active) | 92.6% | 96.3% | 52% | 23.6% | -64.1% (active) | -63.2% (active) | 68.5% | -90.5% (active) | -73.5% (active)
Nc1c(C(=O)Nc2ccccc2)sc2nc3c(cc12)CN(C(=O)OCc1ccccc1)CC3 | 62.6% | 82.7% | 70% | 44.4% | 34% | 52.4% | 35.6% | 50.2% | 50% | 55.3%
CCOC(=O)c1cnn(-c2nc(-c3ccc(F)cc3)c(C#N)c(N3CCOCC3)n2)c1N | 103% | 92.1% | 105% | 111% | 100% | 98.7% | 90.6% | 93.9% | 82.5% | 107%
[2H]c1nc(Nc2ncc3cc(C(=O)N(C)C)n(C4CCCC4)c3n2)c([2H])c([2H])c1N1C([2H])([2H])C([2H])([2H])NC([2H])([2H])C1([2H])[2H] | 67.1% | 74.6% | 71.5% | 52.3% | 59.1% | 65.8% | 61.8% | 45% | 52.9% | 28.1%
CCN1CCC[C@H]1c1cc(O)c2c(c1OC)C[C@H]1C[C@H]3[C@H](N)C(=O)C(C(N)=O)=C(O)[C@@]3(O)C(=O)C1=C2O | -16.7% (active) | 1.47% (active) | -2.43% (active) | -12% (active) | 2.84% (active) | -3.43% (active) | -21.4% (active) | 6.12% (active) | 3.89% (active) | -18.7% (active)
Fc1ccc(N/N=C/c2ccc(-n3cccn3)cc2)cc1 | 90.7% | 92.3% | 99.9% | 82.1% | 106% | 105% | 77.2% | 93.7% | 104% | 98.1%
CC(C)C[C@H](C(=O)O)N(C)C(=O)[C@@H]1CCCN1C(=O)[C@H](C)OC(=O)[C@H](CCC(N)=O)NC(=O)[C@@H]1CCC(=O)N1 | 109% | 101% | 98.5% | 93.4% | 111% | 102% | 88.7% | 92.2% | 96.1% | 99.3%
C1=CC2=CC=C3C=CC=C4C(c5nc6c7ccccc7c7ccccc7c6[nH]5)=CC(=C1)C2C34 (stereo not given) | 98.1% | 23.8% | 90.9% | 68.7% | 98.9% | 72.9% | 82.5% | 89.7% | 98.2% | 120%
Cc1cc(C)c2nc(Nc3nc(C)c(C)c(=O)[nH]3)nc(C)c2c1 | 18.4% | -4.16% (active) | 23.8% | 12.2% | 8.55% (active) | 7.24% (active) | 7.15% (active) | -32.4% (active) | 6.33% (active) | 1.63% (active)
CC1CCN(CCCCCOc2ccc3oc4ccccc4c(=O)c3c2)CC1 | 75.6% | 90.6% | 78.7% | 98.6% | 81.8% | 83.7% | 76.2% | 73.5% | 75.7% | 58.5%
CCOCc1nc2ccccc2c(=O)[nH]1 | 94.7% | 91.7% | 100% | 102% | 101% | 102% | 91.3% | 100% | 103% | 108%
COc1ccc(NC(=O)c2ccc(Nc3ncnc4[nH]c(C)c(C)c34)cc2)cc1 | 102% | 106% | 101% | 108% | 98.4% | 111% | 97.4% | 94.8% | 101% | 115%
CC(=O)c1ccc(NC(=O)CSc2nnc(-c3cc(-c4ccc(C)cc4)nc4ccccc34)o2)cc1 | 27.6% | 58.7% | 86.5% | 17.6% | 10.5% | 66.9% | 23.2% | 48.9% | 3.06% (active) | 77.4%
N#Cc1c(-c2ccc(F)cc2)c(C#N)c2c(C#N)c(N)nn2c1N | 96.9% | 82.2% | 97.5% | 81% | 98.7% | 76.9% | 85.7% | 92% | 94.2% | 98.4%
O=C(Nc1nc(-c2ccccc2Cl)cs1)c1cc(-c2ccc(Br)cc2)nc2ccccc12 | 14.3% | 37.5% | 70.4% | 52.6% | 45.9% | 21.4% | 4.64% (active) | 37.5% | 75.3% | 67.2%
CC(C)C1=C[C@@]23CC[C@H]4[C@](C)(COCCC#N)CCC[C@]4(C)[C@H]2C[C@@H]1[C@@H]1[C@H]3[C@@H](OCCC#N)CC[C@@H]1OCCC#N | 35.7% | 39.8% | 86.1% | 65% | 30.3% | 53% | 25% | 27.6% | 54.3% | 17.4%
CN1CCN(S(=O)(=O)O[C@@H]2C(=O)N(c3cc4c5ccccc5ccc4c4ccccc34)[C@H]2c2ccc(F)cn2)CC1 | 90.6% | 91.2% | 87.4% | 86.6% | 98% | 65.3% | 70.3% | 83.4% | 79.8% | 96.7%
CCN(CC)CC#CCOC(=O)[C@]1(C)CCC[C@]2(C)[C@H]3C[C@H]4C(C(C)C)=C[C@]3(CC[C@H]21)[C@@H]1C(=O)CCC(=O)[C@@H]14 | 57.3% | 76.2% | 87.7% | 79.2% | 59.2% | 57% | 29.5% | 48.1% | 54.1% | 36.2%
O=S(=O)(Nc1nccs1)c1ccc(Nc2nc(-c3ccncc3)cs2)cc1 | 108% | 102% | 126% | 93.8% | 99.3% | 96.9% | 97.6% | 104% | 97.8% | 93.2%
Cc1cccc(C)c1NCc1nnc(-c2ccco2)o1 | 89% | 80.5% | 91.1% | 80.2% | 97% | 83.4% | 72.8% | 86.8% | 105% | 103%
CC1(c2ccccc2Cl)NC(=O)NC1=O (stereo not given) | 95.2% | 98.6% | 98.8% | 86.4% | 106% | 83.1% | 85% | 91.2% | 99.2% | 108%
O=C(NC[C@H](O)CN1CCc2ccccc2C1)c1cc(NC2COC2)ncn1 | 99.7% | 108% | 93.6% | 92.8% | 97.8% | 112% | 92% | 93.4% | 92% | 92.4%
C=C(C)[C@@H]1CC[C@]2(C(=O)OCCOCCOCC[P+](c3ccccc3)(c3ccccc3)c3ccccc3)CC[C@]3(C)[C@H](CC[C@@H]4[C@@]5(C)CC[C@H](C)C(C)(C)[C@@H]5CC[C@]43C)[C@@H]12 | -80% (active) | -70.9% (active) | -98.1% (active) | -79.5% (active) | -78% (active) | -83.3% (active) | -80.6% (active) | -83.7% (active) | -83.3% (active) | -82.2% (active)
CSc1nc(-c2cccs2)c2c(N)[nH]nc2n1 | 93.1% | 104% | 92.8% | 87.9% | 113% | 110% | 83.3% | 98.5% | 91.4% | 112%
FC(F)(F)c1ccc2c(Nc3cccc(C4CC(c5ccccc5)=NN4c4ccc(Cl)cc4)c3)ccnc2c1 (stereo not given) | 61% | 68.1% | 68.7% | 60.2% | 59.1% | 47.5% | 50.2% | 72.4% | 77.1% | 58.1%
